The record followed here is PubChem BioAssay (EPA / NIEHS).

The source made the active and inactive calls. How the source made its calls: active means hit-call score of the fitted dose curve at least 0.9, where 1 is the maximum; inactive means score below 0.9.

The test system of the assay is TTR (gene 7276). Description: CCTE_GLTED_hTTR_0.125uM: CCTE's human Transthyretin (hTTR) Inhibition Assay, with 0.125uM TTR, Great Lakes Toxicology and Ecology Division (GLTED) Lab (AID 2284431). Here is the method:
CCTE_GLTED_hTTR is a cell-free, single-readout assay designed to test the chemicals' ability to displace T4 from the human transthyretin (TTR) protein. TTR (at 0.125uM or 0.5uM) is incubated in presence of test chemical for 2 hours during which disrupting chemicals displace ANSA from the TTR protein. Results read fluorescence at 380 excitation and 475 emission.CCTE_GLTED_hTTR_0.125uM is the assay component measured from the CCTE_GLTED_hTTR assay. It is designed to make measurements of fluorescent polarization, using a form of binding reporter, as detected with Fluorescence signals by Fluorescence technology.Data from the assay component CCTE_GLTED_hTTR_0.125uM was analyzed at the assay endpoint CCTE_GLTED_hTTR_0.125uM in the positive analysis fitting direction relative to DMSO as the negative control and baseline of activity. Using a type of binding reporter, loss-of-signal activity can be used to understand a chemical's ability to displace T4 from transthyretin. To generalize the intended target to other relatable targets, this assay endpoint is annotated to the 'transporter' intended target family, where the subfamily is 'hormone carrier protein'.
Human transthyretin (TTR) assay, developed at Great Lakes Toxicology and Ecology Division (GLTED) within the EPA's Center for Computational Toxicology and Exposure (CCTE), is designed to test the chemicals' ability to displace T4 from the TTR protein. TTR (0.125uM) is incubated in presence of test chemical for 2 hours during which disrupting chemicals displace ANSA from the TTR protein. Results read fluorescence at 380 excitation and 475 emission.
Take `CCCCC(CC)CCC(CC(C)C)OS(=O)(=O)O` (stereo unspecified): the AC50 (commonly the concentration at which the activity in the assay is half-maximal) was 0.382 µM (active).
With `CN(C)c1ccc(N=Nc2ccccc2C(=O)O)cc1`, the AC50 was 8.96 µM (active).
Under `COC(=O)c1c(C)cc(O)c(C)c1O` stands 1.29 µM (active); under `Oc1ccc(Cl)cc1Cc1cc(Cl)ccc1O`, 0.129 µM (active).
Under `CCCCC/C=C\C/C=C\CCCCCCCC(=O)OC` stands 9.84 µM (active); under `CCCCCCCC/C=C\CCCCCCCC(=O)O`, 3.32 µM (active); under `CCCCCCCCCCOS(=O)(=O)O`, 3.68 µM (active).
In the case of `CC1=NN(c2cc(S(=O)(=O)O)ccc2Cl)C(=O)C1N=Nc1ccccc1` (stereo unspecified), the AC50 was 5.76 µM (active).
On to `CCCCCCCCCCCCCOP(=O)(O)O`, for which the AC50 is 0.78 µM (active).
Take `O=S1(=O)OC(c2ccc(O)cc2)(c2ccc(O)cc2)c2ccccc21`: the AC50 was 3.34 µM (active).
Next, `O=c1cc(-c2ccccc2)oc2ccccc12`: 10.8 µM (active).
